Here are results for eight compounds from PubChem BioAssay (NCATS).

“And” between values parts separate entries of the source, which are not always exact repeats. Equal entries are not always repeated. Records with an inconclusive call do not appear. The source made the active and inactive calls. Unless noted, calls follow the shape of the full dose curve.

Assay [1] has as its target Bile acid receptor (Homo sapiens) (UniProt Q96RI1). The experiment in a line: qHTS assay for small molecule antagonists of farnesoid X receptor signaling (AID 588526). Also: % is scaled to controls: 0 for no effect and ±100 for the full control effect. A digest of the protocol:
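Concentration-response titrations were fitted to the Hill equation for half-maximal inhibition and maximal response, with data normalised to 50 uM chenodeoxycholic acid and DMSO control wells. Cells: FXR-UAS-bla HEK293T, dialyzed FBS.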
On the technique in general: qHTS replaces the single test concentration by a dilution series.

Assay [2] concerns the target Glucocorticoid receptor (Homo sapiens) (UniProt P04150). The experiment in a line: qHTS assay for small molecule agonists of glucocorticoid receptor signaling (AID 588532; active = well fitted curve in the direction sought with a large enough effect in the signal ratio, with a control signal flat; the % refers to the signal ratio;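 also: 100% = dexamethasone at 0.1 µM and 0% = DMSO only wells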). To be noted: HeLa MMTV-bla, beta-lactamase ratio, agonist, 18 h; stronger effect = higher value; percent of dexamethasone control, DMSO zero. A digest of the protocol:
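Titration series, up to 92 uM, applied to GRE-bla HeLa cells for 18 h at 37 C. Detection by CCF4 FRET substrate after 2 h at RT.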

Assay [3] has the same target. The experiment in a line: qHTS assay for small molecule antagonists of glucocorticoid receptor signaling (AID 588533; active = well fitted inhibition curve with a large enough effect in the signal ratio, with a control signal flat, not every such curve was filed as active; the % refers to the signal ratio;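 also: cells stimulated with 2 nM dexamethasone as agonist; % is scaled to controls: 0 for no effect and ±100 for the full control effect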). A digest of the protocol: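 Antagonist-mode qHTS: compound titrations added to GRE-bla HeLa cells, then dexamethasone 2 nM final; 18 h, 37 C. CCF4 FRET fluorescence normalized to dexamethasone and DMSO; IC50 from Hill fit.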
Assay [4] can be described thus: qHTS assay for small molecule antagonists of peroxisome proliferator-activated receptor delta signaling (AID 588535; active = well fitted inhibition curve with a large enough effect in the signal ratio, with a control signal flat, not every such curve was filed as active; the % refers to the signal ratio;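 as to max response: cells co-treated with a PPAR-delta agonist as stimulator during compound exposure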). To be noted: HEK293T PPARd-UAS-bla, beta-lactamase FRET ratio, 18 h; 460 nm channel. A digest of the protocol:
(§1)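 Compounds tested in titration on PPAR-delta-UAS-bla HEK293T cells grown in charcoal/dextran-stripped serum (2%); beta-lactamase activity read via CCF4 emission at 460 and 530 nm.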

Assay [5] concerns the target Peroxisome proliferator-activated receptor delta (Homo sapiens) (UniProt Q03181). Described as above. The essentials:
as §1

The target of assay [6] is Peroxisome proliferator-activated receptor gamma (Homo sapiens) (UniProt P37231). The experiment in a line: qHTS assay for small molecule agonists of peroxisome proliferator-activated receptor gamma signaling (AID 588536; active = well fitted curve in the direction sought with a large enough effect in the signal ratio, with a control signal flat, not every such curve was filed as active; the % refers to the signal ratio;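 also: 0% = DMSO basal wells and 100% = rosiglitazone at 2 µM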). The essentials:
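Beta-lactamase reporter read-out: CCF4 fluorescence (ex 405, em 460/530 nm) after 2 h at RT. HEK293 GeneBLAzer cells were treated for 16 h at 37 C. Hill fits gave EC50 and efficacy versus 2 uM rosiglitazone (100%) and DMSO (0%).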

In assay [7] the target is Vitamin D3 receptor (Homo sapiens) (UniProt P11473). The experiment in a line: qHTS assay for small molecule antagonists of vitamin D receptor signaling (AID 588541).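 Also: receptor activated by calcitriol during compound treatment; series mostly up to about 77 µM; % is scaled to controls: 0 for no effect and ±100 for the full control effect.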 A digest of the protocol:
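VDR-UAS-bla HEK293T cells (2000/well, 2% charcoal-stripped FBS) were treated with titrated compounds plus 1-alpha,25-dihydroxyvitamin D3 (50 nM or 3 nM final) for 16 h at 37 C. CCF4 beta-lactamase fluorescence was read; Hill fits gave IC50.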

Assay [8] has the same target. The experiment in a line: qHTS assay for small molecule agonists of vitamin D receptor signaling (AID 588543).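 Also: 0% = DMSO basal and 100% = reference agonist control.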 The essentials: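 GeneBLAzer VDR-UAS-bla HEK293T cells in 2% charcoal-stripped FBS medium were dosed with compound titrations for 16 h at 37 °C; CCF4 β-lactamase readout (405 nm ex, 460/530 nm em). EC50 and efficacy from Hill fits, normalized to 50 nM calcitriol (100%) and DMSO (0%).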

Assay [9] is described as follows: qHTS assay for small molecule agonists of retinoid X receptor alpha signaling (AID 588544).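 As to activation: 0% = DMSO basal wells and 100% = reference agonist.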 The conditions noted are these: HEK293T RXRa-UAS-bla, beta-lactamase reporter, 18 h; 530 nm emission.
Assay [10] has as its target Retinoic acid receptor RXR-alpha (Homo sapiens) (UniProt P19793). The description is as above.
In assay [11] the target is Thyroid hormone receptor beta (Homo sapiens) (UniProt P10828). The experiment in a line: qHTS assay for small molecule agonists of thyroid hormone receptor beta signaling (AID 588545). The essentials:
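In this cell-based screen, titrated compounds act on HEK 293 cells held in medium with 2% charcoal/dextran FBS, NEAA and pyruvate for 18 hrs at 37 C. Responses are expressed relative to T3 (10 nM) as 100% and basal DMSO as 0%.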

Assay [12] is described as follows: qHTS assay for small molecule antagonists of retinoid X receptor alpha signaling (AID 588546; active = well fitted inhibition curve with a large enough effect in the signal ratio, with a control signal flat, not every such curve was filed as active; the % refers to the signal ratio;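 also: cells stimulated with 9-cis-retinoic acid as agonist; % is scaled to controls: 0 for no effect and ±100 for the full control effect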). The conditions noted are these: HEK293T RXRa-UAS-bla, beta-lactamase ratio, antagonist mode; measured here: W530 green channel, cytotoxicity proxy. A digest of the protocol: (§2)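 Beta-lactamase reporter inhibition, read as CCF4 fluorescence ratio (ex 405, em 460/530 nm) after 2 h at RT. HEK293T UAS-bla cells, 2500/well, were stimulated with 9-cis-RA at 500 or 100 nM final alongside test compound for 18 h at 37 C.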

For assay [13], the target named is Retinoic acid receptor RXR-alpha (Homo sapiens) (UniProt P19793). Described as above. The conditions noted are these: HEK293T RXRa-UAS-bla, beta-lactamase ratio, antagonist mode. A digest of the protocol: as §2
Sequence of Retinoic acid receptor RXR-alpha (Homo sapiens) (P19793 whole entry, looked up): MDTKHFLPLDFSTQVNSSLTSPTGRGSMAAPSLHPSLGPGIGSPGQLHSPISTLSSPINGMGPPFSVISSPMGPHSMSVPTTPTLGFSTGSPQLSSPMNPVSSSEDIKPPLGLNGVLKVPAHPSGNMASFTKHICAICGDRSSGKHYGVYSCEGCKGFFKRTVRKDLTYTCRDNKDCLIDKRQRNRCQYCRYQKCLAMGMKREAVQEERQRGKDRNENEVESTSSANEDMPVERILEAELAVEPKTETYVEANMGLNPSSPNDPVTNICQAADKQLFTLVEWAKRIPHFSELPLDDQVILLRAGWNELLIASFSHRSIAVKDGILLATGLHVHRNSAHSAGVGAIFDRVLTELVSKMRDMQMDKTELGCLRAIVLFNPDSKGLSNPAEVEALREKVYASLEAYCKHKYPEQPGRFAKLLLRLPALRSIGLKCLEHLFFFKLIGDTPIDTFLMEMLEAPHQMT
The target in assay [14] is Thyroid hormone receptor beta (Homo sapiens) (UniProt P10828). The experiment in a line: qHTS assay for small molecule antagonists of thyroid hormone receptor beta signaling (AID 588547; active = well fitted inhibition curve with a large enough effect in the signal ratio, with a control signal flat, not every such curve was filed as active; the % refers to the signal ratio). The conditions noted are these: TR-UAS-bla HEK293, beta-lactamase ratio, antagonist mode, 18 h. The essentials: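 TR-UAS-bla GripTite HEK293 cells in 2% charcoal/dextran FBS medium were preincubated 4 h at 37 C, given compound (0.59 nM to 92 uM) plus 0.4 nM T3 (final) for 18 h, then CCF4 for 2 h at RT; Hill fit gave IC50.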
Sequence of Thyroid hormone receptor beta (Homo sapiens) (P10828 whole entry, looked up): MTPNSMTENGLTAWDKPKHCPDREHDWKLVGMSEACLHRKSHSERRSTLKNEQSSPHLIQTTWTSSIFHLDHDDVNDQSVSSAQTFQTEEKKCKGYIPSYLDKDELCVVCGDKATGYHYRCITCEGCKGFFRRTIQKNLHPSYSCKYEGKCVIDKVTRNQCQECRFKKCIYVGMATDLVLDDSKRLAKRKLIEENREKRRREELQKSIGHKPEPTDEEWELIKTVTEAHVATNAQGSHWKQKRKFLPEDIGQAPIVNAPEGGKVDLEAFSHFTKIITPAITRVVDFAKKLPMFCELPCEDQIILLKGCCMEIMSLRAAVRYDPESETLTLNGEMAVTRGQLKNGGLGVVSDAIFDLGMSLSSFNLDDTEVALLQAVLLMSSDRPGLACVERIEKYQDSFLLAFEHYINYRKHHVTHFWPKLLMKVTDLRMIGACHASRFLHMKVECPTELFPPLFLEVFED

Assay [15] concerns the target Voltage-gated inwardly rectifying potassium channel KCNH2 (Homo sapiens) (UniProt Q12809). The experiment in a line: qHTS Assay for Small Molecule Inhibitors of the Human hERG Channel Activity (AID 588834; active = well fitted inhibition curve with a large enough effect;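 also: top concentration of the series differs between compounds; % is scaled to controls: 0 for no effect and ±100 for the full control effect; lower thallium flux fluorescence means stronger hERG block; nearly all actives have a fitted effect of over 50% in size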). The essentials:
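In hERG-transduced U2OS cells, dye-loaded for 1 hr at room temperature in dark, test compounds incubated 10 min at 37 °C before thallium stimulation. AC50 values derived by Hill modelling of concentration-response.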

Assay [16] in a line: qHTS assay for small molecule activators of the p53 signaling pathway (AID 651743; active = well fitted activation curve with a large enough effect in the signal ratio, not every such curve was filed as active; the % refers to the signal ratio; also: series mostly up to about 92 µM; % of control where 0% means no effect). The conditions noted are these: HCT-116 p53RE-bla, beta-lactamase FRET ratio, 16 h; stronger effect = higher value. The essentials: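 Here HCT-116 cells with an integrated p53-responsive beta-lactamase gene were incubated with compounds (16 hours, 37 C) after a 5-hour plating period; beta-lactamase activity was detected as fluorescence intensity via B/G FRET substrate.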

Assay [17] has as its target Androgen receptor (Homo sapiens) (UniProt P10275). The experiment in a line: qHTS assay for small molecule antagonists of androgen receptor signaling (AID 588516; active = well fitted curve in the direction sought with a large enough effect in the signal ratio, with a control signal flat, not every such curve was filed as active; the % refers to the signal ratio; also: % is scaled to controls: 0 for no effect and ±100 for the full control effect). A digest of the protocol:
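AR-UAS-bla-GripTite HEK 293 cells (2000/well, 5 h at 37 C) received compound titrations, then R1881 at 10 nM final; after 16 h at 37 C, CCF4 dye 2 h RT, beta-lactamase fluorescence read; IC50 from Hill fits.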

The nature of assay [18]: qHTS assay for small molecule agonists of the antioxidant response element (ARE) signaling pathway (AID 651741; active = well fitted activation curve with a large enough effect in the signal ratio; the % refers to the signal ratio; also: % of control where 0% means no effect). A digest of the protocol: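 Beta-lactamase reporter expression driven by the antioxidant response element in HepG2 cells was detected by fluorescence with LiveBLAzer B/G FRET substrate (2 h, room temperature) following 16 h compound treatment at 37 C.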
Assay [19] is described as follows: qHTS assay for small molecule activators of the nuclear factor-kappa B (NF-kB) signaling pathway (AID 651749; active = well fitted activation curve with a large enough effect in the signal ratio; the % refers to the signal ratio; also: series mostly up to about 77 µM; % of control where 0% means no effect). To be noted: NF-kB-bla ME-180 cells, beta-lactamase FRET ratio, 16 h; stronger effect = higher value. A digest of the protocol:
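Beta-lactamase reporter expression, controlled by NF-kB response elements in ME-180 cells, was quantified fluorometrically via FRET disruption; cells at 2,000/well had been incubated with 23 nL test compound for 16 hr.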

In assay [20] the target is Peroxisome proliferator-activated receptor gamma (Homo sapiens) (UniProt P37231). The experiment in a line: qHTS assay for small molecule antagonists of peroxisome proliferator-activated receptor gamma signaling (AID 588537; active = well fitted inhibition curve with a large enough effect in the signal ratio, with a control signal flat, not every such curve was filed as active; the % refers to the signal ratio;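 also: reporter cells co-stimulated with 50 nM rosiglitazone agonist during compound treatment; % of control where 0% means no effect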). A digest of the protocol:
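HEK293 cells, PPAR-gamma-UAS-bla, 3000/well. Pre-incubation 6-6.5 h, 37 C. Compound titration with rosiglitazone 50 nM final, 16 h. CCF4 dye, 2 h RT, dual-emission fluorescence.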

Sequence of Vitamin D3 receptor (Homo sapiens) (P11473 whole entry, looked up): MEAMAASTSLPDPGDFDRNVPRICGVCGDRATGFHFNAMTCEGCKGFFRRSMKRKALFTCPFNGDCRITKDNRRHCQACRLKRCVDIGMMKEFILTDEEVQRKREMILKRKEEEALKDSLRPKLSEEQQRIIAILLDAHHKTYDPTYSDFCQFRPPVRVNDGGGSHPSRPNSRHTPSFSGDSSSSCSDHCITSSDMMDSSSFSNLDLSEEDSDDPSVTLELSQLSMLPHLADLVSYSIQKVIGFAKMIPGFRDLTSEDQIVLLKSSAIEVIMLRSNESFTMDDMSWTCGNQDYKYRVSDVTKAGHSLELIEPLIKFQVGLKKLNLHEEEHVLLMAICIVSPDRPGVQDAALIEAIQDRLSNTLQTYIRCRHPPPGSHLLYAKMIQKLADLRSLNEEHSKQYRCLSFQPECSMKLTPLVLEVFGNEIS
Sequence of Bile acid receptor (Homo sapiens) (Q96RI1 whole entry, looked up): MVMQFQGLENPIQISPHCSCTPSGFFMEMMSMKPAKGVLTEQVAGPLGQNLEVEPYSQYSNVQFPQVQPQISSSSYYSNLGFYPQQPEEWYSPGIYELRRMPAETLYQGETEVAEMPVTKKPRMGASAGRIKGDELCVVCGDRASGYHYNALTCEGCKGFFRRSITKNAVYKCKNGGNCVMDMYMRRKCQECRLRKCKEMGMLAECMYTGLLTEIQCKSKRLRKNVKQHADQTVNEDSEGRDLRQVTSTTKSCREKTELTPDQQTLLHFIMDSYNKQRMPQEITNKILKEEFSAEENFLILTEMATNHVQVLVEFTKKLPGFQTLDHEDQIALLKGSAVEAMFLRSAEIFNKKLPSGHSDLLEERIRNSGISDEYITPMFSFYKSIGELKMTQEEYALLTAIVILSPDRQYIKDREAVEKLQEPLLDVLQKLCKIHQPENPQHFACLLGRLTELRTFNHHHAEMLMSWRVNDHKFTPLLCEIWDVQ
Sequence of Peroxisome proliferator-activated receptor gamma (Homo sapiens) (P37231 whole entry, looked up): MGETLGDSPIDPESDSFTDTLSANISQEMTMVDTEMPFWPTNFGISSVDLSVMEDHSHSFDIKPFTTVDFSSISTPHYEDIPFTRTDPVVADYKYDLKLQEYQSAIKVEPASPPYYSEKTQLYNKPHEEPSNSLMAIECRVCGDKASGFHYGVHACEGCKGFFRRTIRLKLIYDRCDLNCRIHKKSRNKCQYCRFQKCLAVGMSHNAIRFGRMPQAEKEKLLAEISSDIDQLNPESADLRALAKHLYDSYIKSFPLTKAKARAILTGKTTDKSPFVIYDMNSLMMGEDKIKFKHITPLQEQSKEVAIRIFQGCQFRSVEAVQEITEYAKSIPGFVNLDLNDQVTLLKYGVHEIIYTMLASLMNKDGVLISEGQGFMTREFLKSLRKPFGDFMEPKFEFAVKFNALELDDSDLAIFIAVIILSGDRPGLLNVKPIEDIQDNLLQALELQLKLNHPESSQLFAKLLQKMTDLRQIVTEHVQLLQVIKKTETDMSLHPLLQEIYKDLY
Sequence of Peroxisome proliferator-activated receptor delta (Homo sapiens) (Q03181 whole entry, looked up): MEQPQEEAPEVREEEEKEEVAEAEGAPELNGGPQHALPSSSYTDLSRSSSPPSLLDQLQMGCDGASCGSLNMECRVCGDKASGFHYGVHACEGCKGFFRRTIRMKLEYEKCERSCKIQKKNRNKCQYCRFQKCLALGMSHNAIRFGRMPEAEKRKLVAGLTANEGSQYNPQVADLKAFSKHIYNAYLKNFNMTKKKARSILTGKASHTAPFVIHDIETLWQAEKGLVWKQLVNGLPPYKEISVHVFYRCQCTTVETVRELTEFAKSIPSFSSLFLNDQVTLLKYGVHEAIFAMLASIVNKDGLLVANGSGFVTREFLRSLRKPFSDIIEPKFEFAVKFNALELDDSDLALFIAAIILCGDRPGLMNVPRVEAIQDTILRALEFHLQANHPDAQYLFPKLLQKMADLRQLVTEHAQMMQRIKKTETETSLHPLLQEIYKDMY
Sequence of Voltage-gated inwardly rectifying potassium channel KCNH2 (Homo sapiens) (Q12809 whole entry, looked up): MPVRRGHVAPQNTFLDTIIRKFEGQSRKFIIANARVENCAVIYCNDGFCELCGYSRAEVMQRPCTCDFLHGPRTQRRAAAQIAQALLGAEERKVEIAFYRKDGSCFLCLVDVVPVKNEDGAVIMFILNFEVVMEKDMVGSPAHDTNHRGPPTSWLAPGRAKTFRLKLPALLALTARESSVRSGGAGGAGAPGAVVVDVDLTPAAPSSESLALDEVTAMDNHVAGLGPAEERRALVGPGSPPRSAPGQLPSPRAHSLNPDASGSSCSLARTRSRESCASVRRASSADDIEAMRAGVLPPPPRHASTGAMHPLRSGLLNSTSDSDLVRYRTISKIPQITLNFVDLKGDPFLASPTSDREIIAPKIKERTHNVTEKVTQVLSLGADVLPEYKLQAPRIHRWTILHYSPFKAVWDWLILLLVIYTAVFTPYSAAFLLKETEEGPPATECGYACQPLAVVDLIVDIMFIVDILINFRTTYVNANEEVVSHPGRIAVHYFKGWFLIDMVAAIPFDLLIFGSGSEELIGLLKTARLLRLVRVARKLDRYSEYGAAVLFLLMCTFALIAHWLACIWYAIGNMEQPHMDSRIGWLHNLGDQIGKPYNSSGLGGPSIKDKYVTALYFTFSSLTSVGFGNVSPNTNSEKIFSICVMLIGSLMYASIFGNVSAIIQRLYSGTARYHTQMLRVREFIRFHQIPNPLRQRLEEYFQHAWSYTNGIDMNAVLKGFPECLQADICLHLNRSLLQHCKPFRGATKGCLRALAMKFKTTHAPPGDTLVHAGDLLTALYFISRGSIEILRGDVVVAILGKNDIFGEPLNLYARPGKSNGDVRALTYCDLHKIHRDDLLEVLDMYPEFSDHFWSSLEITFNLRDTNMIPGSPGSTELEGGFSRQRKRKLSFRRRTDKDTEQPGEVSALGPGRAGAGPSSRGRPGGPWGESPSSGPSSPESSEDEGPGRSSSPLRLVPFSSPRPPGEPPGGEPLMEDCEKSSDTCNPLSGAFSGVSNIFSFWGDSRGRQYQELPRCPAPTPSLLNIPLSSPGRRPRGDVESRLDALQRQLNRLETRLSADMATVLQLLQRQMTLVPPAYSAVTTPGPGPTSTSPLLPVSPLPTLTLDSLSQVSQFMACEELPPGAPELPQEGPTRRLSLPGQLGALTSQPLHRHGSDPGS
Sequence of Glucocorticoid receptor (Homo sapiens) (P04150 whole entry, looked up): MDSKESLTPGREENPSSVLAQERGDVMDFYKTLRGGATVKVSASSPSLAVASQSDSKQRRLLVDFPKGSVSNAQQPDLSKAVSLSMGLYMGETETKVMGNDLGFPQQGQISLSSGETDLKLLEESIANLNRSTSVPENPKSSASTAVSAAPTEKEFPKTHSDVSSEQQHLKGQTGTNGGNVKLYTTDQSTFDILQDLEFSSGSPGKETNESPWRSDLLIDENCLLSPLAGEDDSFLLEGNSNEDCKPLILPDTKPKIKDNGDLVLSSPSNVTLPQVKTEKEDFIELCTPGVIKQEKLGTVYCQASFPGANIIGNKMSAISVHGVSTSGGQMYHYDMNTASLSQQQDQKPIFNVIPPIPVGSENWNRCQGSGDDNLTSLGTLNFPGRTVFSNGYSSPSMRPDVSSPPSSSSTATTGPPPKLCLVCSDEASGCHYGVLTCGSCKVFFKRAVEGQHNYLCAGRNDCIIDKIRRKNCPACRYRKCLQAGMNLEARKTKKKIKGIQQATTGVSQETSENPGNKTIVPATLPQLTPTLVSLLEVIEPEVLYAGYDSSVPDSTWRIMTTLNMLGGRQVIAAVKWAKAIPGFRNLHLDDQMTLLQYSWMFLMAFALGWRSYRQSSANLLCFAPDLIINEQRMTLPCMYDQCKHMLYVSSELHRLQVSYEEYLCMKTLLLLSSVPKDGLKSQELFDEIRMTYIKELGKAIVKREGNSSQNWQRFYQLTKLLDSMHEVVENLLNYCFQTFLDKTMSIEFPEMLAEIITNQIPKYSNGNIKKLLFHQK

On to `O=Cc1cccc(Br)c1`, for which the call in assay [1], in assay [3], in assay [6], in [7], in assay [8] and in assay [10] was inactive. Moreover, in assay [11], the result was inactive. The activation in [2] is -2.28% (inactive); in assay [16], -0.251% (inactive). Besides, the max response is 21.9% in assay [4], 0.636% in [9], 0.346% in assay [12] and 4.36% (inactive) in assay [13]. Further, the Potency result in assay [5] and in assay [15] was “inactive” throughout. For the same compound, the activity change % (negative = inhibition) in [14] was -16.4% (inactive).

Regarding `CCN(Cc1ccccc1)c1ccccc1`, the outcome in assay [17], in [6] and in assay [10] was inactive. In addition, the results for the max response in [9], in [12] and in assay [13] were -15.3%, -8.88% and -8.29% (inactive), respectively. For the same compound, in [16], the activation is 1.3% (inactive).

Regarding `Cc1cc(C)c(N)cc1C`, the result in assay [1], in assay [3], in assay [6], in assay [7], in assay [8] and in [10] was inactive. The compound was called inactive in [11]. Moreover, the activation in assay [2] is 5.44% (inactive); in [19], -0.054% (inactive). For the same compound, the max response in [4] was 2.74%; in [9], -11.9%; in [12] it was 3.08%; in [13] it was 16.4% (inactive). Besides, the Potency result in assay [5], in assay [15] and in [18] was “inactive” throughout. The activity change % (negative = inhibition) in assay [14] is -8.09% (inactive).

Regarding `Cc1ccc2cccnc2c1`, the outcome in assay [17], in assay [1], in assay [6], in [7], in assay [8] and in assay [11] was inactive. Besides, the activation is -3.65% (inactive) in [2] and -4.94% (inactive) in [16]. Further, the values for the max response in assay [9], in [12] and in assay [13] were 5.51%, 6% and 0.426% (inactive), respectively. Moreover, the activity change % (negative = inhibition) in assay [14] is 17% (inactive). The Potency entry in assay [15] and in assay [18] was “inactive” each time.

For the compound `CC(C=O)Cc1ccc(C(C)(C)C)cc1` (configuration not stated), the outcome in assay [17], in assay [1], in assay [6], in [20], in assay [7] and in [8] was inactive. Besides, the outcome in assay [10] and in [11] was inactive. In addition, the activation was -5.34% (inactive) in assay [2]; 3.13% (inactive) and -1.47% (inactive) in assay [16]. For the same compound, the max response in assay [4] was 41.6%; in assay [9], -4.78% and -12.5%; in assay [12] it was 2.84% and -3.45%; in assay [13], -0.768% (inactive) and 2.1% (inactive). For the same compound, the Potency entry in [5] and in [18] was “inactive” in each case. In assay [14], the activity change % (negative = inhibition) is 4.73% (inactive) and 0.44% (inactive).

On to `Cc1c(C(=O)O)cccc1[N+](=O)[O-]`, for which the result in assay [1], in [3], in assay [6], in [20], in assay [7] and in [8] was inactive. Further, the compound was classed as inactive in [10] and in assay [11]. The activation in assay [2] is -3.11% (inactive); in assay [16], 1.1% (inactive); in assay [19] it was 0.0023% (inactive). For the same compound, the max response in assay [4] is -26.4%; in [9] it was -9.97%; in assay [12], -4.5%; in [13] it was -1.44% (inactive). Moreover, the Potency entry in [5] and in assay [15] was “inactive” in each case. Moreover, the activity change % (negative = inhibition) in assay [14] was 12.8% (inactive).

For `Cc1cccc(C(=O)O)c1`, the compound was called inactive in assay [17], in assay [6], in [20], in assay [7], in assay [8] and in [10]. For the same compound, the call in assay [11] was inactive. The max response in [4] is -5.23%; in assay [9] it was -7.73%; in [12], -2.27%. Also, the Potency result in [5], in [15] and in assay [18] was “inactive” in each case. In addition, the activity change % (negative = inhibition) in assay [14] was 2.36% (inactive). The activation was -0.475% (inactive) in [16] and 0.0626% (inactive) in assay [19].

Take `CCCC(Cl)CCCC(Cl)CCC(Cl)CCC(Cl)CCC(Cl)CCCC(Cl)CCC` (configuration not stated): the compound was called inactive in assay [17], in assay [3], in assay [6], in assay [7], in assay [8] and in [10]. In addition, the compound was called inactive in assay [11]. In addition, the activation is 3.07% (inactive) in assay [2], 0.55% (inactive) in assay [16] and 0.0275% (inactive) in assay [19]. For the same compound, the max response in assay [4] is -30.6%; in assay [9], -10.5%; in [12] it was -0.455%; in assay [13] it was -10.6% (inactive). Further, the Potency entry in assay [5] and in [15] was “inactive” in each case. The activity change % (negative = inhibition) in [14] was -14.9% (inactive).
